Screening results (PubChem)
Compounds with a hit are over-represented: about 2.7% of the library has one in this group of screens.
KKLEB tox: counter-screen for CF NF-kB inhibitors: cytotoxicity; 360,000 tested, 0.36% active; activity change (cytotoxicity), % at 5 µM; KKLEB CF airway cells viability, ATPlite luminescence, overnight; active compounds read low; cells stimulated with P. aeruginosa culture filtrate; AID 602141;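 active means corrected activity change at or below -50% at 5 µM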
Shn3 3UTR inh: reduces Shn3 3'UTR luciferase signal in osteoblasts. 360,000 tested, 0.52% active. inhibition, % at 12.5 µM. Clone20 osteoblast Shn3 3'UTR firefly luciferase, 24 h;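 active means mean inhibition of at least 75% with every replicate also reaching 75%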;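 further: 0% = median of neutral control wells and 100% = pilot-screen positive control compound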
HIF-2a inh: HIF-2a inhibition. inhibition, % at 18.8 µM. 360,000 tested, 0.72% active. 786-0 RCC cells HIF-2a reporter, luciferase luminescence, overnight. AID 624352;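 active means inhibition of the luminescence signal of 40% or more relative to plate controls, in a single-dose primary screen at 18.75 µM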
CF NFkB inh: inhibitors of cystic fibrosis induced NF-kB. KKLEB NF-kB-GFP reporter, PAF-induced, GFP fluorescence overnight. inhibition, % at 5 µM. 360,000 tested, 0.86% active;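 active means at least 50% inhibition at 5 µM, scaled per plate between neutral and stimulator controls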;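 further: PAF is a Pseudomonas aeruginosa culture filtrate used as stimulus; plate controls were PAF-stimulated DMSO wells for no effect and unstimulated DMSO wells for full effect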
MITF TRPM1 inh: inhibitors of MITF-driven TRPM1 promoter in melanoma cells; SK-MEL-5 TRPM1 promoter luciferase, 24 h; inhibition, % at 12.5 µM; 330,000 tested, 0.83% active;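 active means mean inhibition across replicates of 60% or more, whatever share of single replicates reaches that level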
Peg3 promoter: Peg3 promoter activity inhibition; HeLa PEG-Prom luciferase reporter, luminescence, overnight; inhibition, % at 20 µM; 360,000 tested, 1.7% active;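 active means inhibition of at least 50% at 20 µM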
CF NFkB conf: CF NF-kB inhibition confirmation, single concentration; shares compounds with CF NFkB inh; KKLEB CF airway cells, PAF-induced NF-kB-GFP fluorescence, overnight; inhibition, % at 5 µM; 1,300 tested, 64% active; AID 602472; in the data active means inhibition above about 40%;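 further: stimulus PAF is a Pseudomonas aeruginosa filtrate and not platelet activating factor; plate controls were DMSO wells with stimulus for no effect and unstimulated DMSO wells for full effect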
* hit, by the source's call.

How did CC(C)Nc1ncnc2ccc(Br)cc12 do in these assays?
KKLEB tox: -7; Shn3 3UTR inh: 78; HIF-2a inh: 28; CF NFkB inh: 70*; MITF TRPM1 inh: 9; Peg3 promoter: 26; CF NFkB conf: 85*

How did O=P(Cc1cccc2ccccc12)(c1ccccc1)c1ccccc1 do in these assays?
KKLEB tox: -10; Shn3 3UTR inh: 10; HIF-2a inh: 8; CF NFkB inh: -2; MITF TRPM1 inh: 0; Peg3 promoter: 15

How did Cc1c(NC(=O)c2cc(-c3cccs3)nc3ccccc23)c(=O)n(-c2ccccc2)n1C do in these assays?
KKLEB tox: -1; Shn3 3UTR inh: -8; HIF-2a inh: 9; CF NFkB inh: 65*; MITF TRPM1 inh: 11; Peg3 promoter: 54*; CF NFkB conf: 64*

What do the screens show for `COc1cc2c(c(OC)c1OC)-c1ccc(NC(=O)c3ccc(F)cc3)c(=O)cc1[C@@H](NC(C)=O)CC2`?
KKLEB tox: -6; Shn3 3UTR inh: 14; HIF-2a inh: 27; CF NFkB inh: 16; MITF TRPM1 inh: 13; Peg3 promoter: 36

Results for CC(=O)Nc1ccc(C(=O)Nc2nc(-c3ccccn3)cs2)cc1 ?
KKLEB tox: -10; Shn3 3UTR inh: -22; HIF-2a inh: -75; CF NFkB inh: 16; MITF TRPM1 inh: -11; Peg3 promoter: -27

What do the screens show for `COc1ccc(CNC(=O)CNC(C)c2ccc(F)cc2)cc1` (stereo unspecified)?
KKLEB tox: 4; Shn3 3UTR inh: 5; HIF-2a inh: 5; CF NFkB inh: -2; MITF TRPM1 inh: -8; Peg3 promoter: 11

How did COc1ccc2c(-c3ccc(OCCN4CCOCC4)cc3)c(-c3ccccc3OC)sc2c1 do in these assays?
KKLEB tox: -22; Shn3 3UTR inh: 2; HIF-2a inh: 5; CF NFkB inh: -2; MITF TRPM1 inh: -9; Peg3 promoter: -9

What do the screens show for `COc1ccc(-c2cncnc2-c2ccc(OC)cc2O)cc1`?
KKLEB tox: -9; Shn3 3UTR inh: 1; HIF-2a inh: 19; CF NFkB inh: 62*; MITF TRPM1 inh: -6; Peg3 promoter: 8; CF NFkB conf: 83*

Results for COc1ccc(-c2cc3c(=O)n(CC(=O)NCc4ccc(C)cc4)ncn3n2)cc1 ?
KKLEB tox: -15; Shn3 3UTR inh: -26; HIF-2a inh: 5; CF NFkB inh: 54*; MITF TRPM1 inh: -13; Peg3 promoter: -1; CF NFkB conf: 13

What do the screens show for `COC(=O)C1=CN(c2ccc(OC)cc2)C(N)=C(C#N)C1c1ccccc1F` (stereo unspecified)?
HIF-2a inh: -3

How did O=C(CCS(=O)(=O)c1ccccc1)N(CCCN1CCOCC1)c1nc2c(F)cccc2s1 do in these assays?
KKLEB tox: -39; Shn3 3UTR inh: 44; HIF-2a inh: -75; CF NFkB inh: 94*; MITF TRPM1 inh: -19; Peg3 promoter: 104*; CF NFkB conf: 71*

How did Cc1cccc(N2CCN(C(C(=O)NCc3ccccc3)c3ccc(C(F)(F)F)cc3)CC2)c1C (stereo unspecified) do in these assays?
HIF-2a inh: 12

What do the screens show for `O=C(COC(=O)c1ccc2[nH]c3c(c2c1)CCCC3)Nc1ccccc1Cl`?
KKLEB tox: -38; Shn3 3UTR inh: -1; HIF-2a inh: -12; CF NFkB inh: 56*; MITF TRPM1 inh: -15; Peg3 promoter: 19; CF NFkB conf: 54*

How did CN1CCN(S(=O)(=O)c2ccc3c(c2)NC(=O)C2CCCN32)CC1 (stereo unspecified) do in these assays?
KKLEB tox: -4; Shn3 3UTR inh: 8; HIF-2a inh: 5; CF NFkB inh: -3; MITF TRPM1 inh: 9; Peg3 promoter: 11

Results for CC(C)Cn1c(C(C)C)nc([N+](=O)[O-])c1S(=O)(=O)c1ccc(F)cc1 ?
KKLEB tox: -36; Shn3 3UTR inh: 19; HIF-2a inh: 37; CF NFkB inh: 58*; MITF TRPM1 inh: 49; Peg3 promoter: 34; CF NFkB conf: 5

Results for O=S(=O)(NCCS(=O)(=O)N1CCN(c2ccc(F)cc2)CC1)c1ccccc1 ?
KKLEB tox: -1; Shn3 3UTR inh: 13; HIF-2a inh: 7; CF NFkB inh: -7; Peg3 promoter: 11

How did Cc1ccc(-c2ccc(CN3C(C)C(=O)N(Cc4cn(CC5CCCCC5)nn4)CCS3(=O)=O)cc2)cc1 (stereo unspecified) do in these assays?
KKLEB tox: -24; Shn3 3UTR inh: 18; HIF-2a inh: -35; CF NFkB inh: 76*; Peg3 promoter: 12; CF NFkB conf: 40

How did C[C@H](CO)N1C[C@H](C)[C@H](CN(C)Cc2ccncc2)Oc2ncc(Br)cc2C1=O do in these assays?
KKLEB tox: 6; Shn3 3UTR inh: 3; HIF-2a inh: -2; CF NFkB inh: 3; Peg3 promoter: -5

How did CCCCN1CC(COCc2ccccc2)Oc2cccc(Oc3ccccc3)c2S1(=O)=O (stereo unspecified) do in these assays?
KKLEB tox: -16; Shn3 3UTR inh: 25; HIF-2a inh: 13; CF NFkB inh: 12; MITF TRPM1 inh: 0; Peg3 promoter: 22

What do the screens show for `CC1(C(=O)NCc2cccs2)CCN1CCc1ccccc1` (stereo unspecified)?
KKLEB tox: -2; Shn3 3UTR inh: -7; HIF-2a inh: 11; CF NFkB inh: 12; Peg3 promoter: -4

What do the screens show for `COc1ccc2c(=O)cc(-c3ccncc3)oc2c1OC`?
KKLEB tox: 2; Shn3 3UTR inh: 75; HIF-2a inh: 27; CF NFkB inh: 59*; MITF TRPM1 inh: 14; Peg3 promoter: 89*; CF NFkB conf: 77*

What do the screens show for `c1cncc(-c2ccc3ncnc(NCc4ccc5c(c4)OCO5)c3c2)c1`?
KKLEB tox: -13; Shn3 3UTR inh: 6; HIF-2a inh: 19; CF NFkB inh: 55*; MITF TRPM1 inh: -6; Peg3 promoter: 18; CF NFkB conf: 65*

How did Cc1cccc(-c2cnc(C(O)c3ccc(F)c(C)c3)[nH]2)c1 (stereo unspecified) do in these assays?
KKLEB tox: 5; Shn3 3UTR inh: -8; HIF-2a inh: -26; CF NFkB inh: 14; Peg3 promoter: -10

Results for CC1=C(C(=O)N2CCCCCC2)CC(CC(=O)NC2CCCC2)C(=O)N1Cc1ccc(F)cc1 (stereo unspecified) ?
HIF-2a inh: 7

Results for Cc1ccc2cc(/C=C/C(=O)c3ccco3)c(Cl)nc2c1 ?
KKLEB tox: -31; Shn3 3UTR inh: -182; HIF-2a inh: -224; CF NFkB inh: 64*; Peg3 promoter: -165; CF NFkB conf: -101

Results for Cc1ccc(S(=O)(=O)N[C@H](CNCc2ccccc2)C(C)C)cc1 ?
HIF-2a inh: 6
